Screens from PubChem.
Hits are enriched below; roughly 10% of the tested compounds scored in any of these assays.
NPR1 antag: antagonists of human natriuretic peptide receptor Npr1; Potency, µM (top dose mostly 46.3 µM), without a hit: at the highest dose activity change, negative = inhibition, hits mostly inhibitors; AID 1347048; 76,000 compounds, 1.6% hits; P16066; HEK293 hNpr1 GloSensor cGMP, ANP-stimulated luminescence; calls by dose curve; also: nearly all actives have a fitted effect of over 60% in size
Target sequence (P16066 whole entry, looked up): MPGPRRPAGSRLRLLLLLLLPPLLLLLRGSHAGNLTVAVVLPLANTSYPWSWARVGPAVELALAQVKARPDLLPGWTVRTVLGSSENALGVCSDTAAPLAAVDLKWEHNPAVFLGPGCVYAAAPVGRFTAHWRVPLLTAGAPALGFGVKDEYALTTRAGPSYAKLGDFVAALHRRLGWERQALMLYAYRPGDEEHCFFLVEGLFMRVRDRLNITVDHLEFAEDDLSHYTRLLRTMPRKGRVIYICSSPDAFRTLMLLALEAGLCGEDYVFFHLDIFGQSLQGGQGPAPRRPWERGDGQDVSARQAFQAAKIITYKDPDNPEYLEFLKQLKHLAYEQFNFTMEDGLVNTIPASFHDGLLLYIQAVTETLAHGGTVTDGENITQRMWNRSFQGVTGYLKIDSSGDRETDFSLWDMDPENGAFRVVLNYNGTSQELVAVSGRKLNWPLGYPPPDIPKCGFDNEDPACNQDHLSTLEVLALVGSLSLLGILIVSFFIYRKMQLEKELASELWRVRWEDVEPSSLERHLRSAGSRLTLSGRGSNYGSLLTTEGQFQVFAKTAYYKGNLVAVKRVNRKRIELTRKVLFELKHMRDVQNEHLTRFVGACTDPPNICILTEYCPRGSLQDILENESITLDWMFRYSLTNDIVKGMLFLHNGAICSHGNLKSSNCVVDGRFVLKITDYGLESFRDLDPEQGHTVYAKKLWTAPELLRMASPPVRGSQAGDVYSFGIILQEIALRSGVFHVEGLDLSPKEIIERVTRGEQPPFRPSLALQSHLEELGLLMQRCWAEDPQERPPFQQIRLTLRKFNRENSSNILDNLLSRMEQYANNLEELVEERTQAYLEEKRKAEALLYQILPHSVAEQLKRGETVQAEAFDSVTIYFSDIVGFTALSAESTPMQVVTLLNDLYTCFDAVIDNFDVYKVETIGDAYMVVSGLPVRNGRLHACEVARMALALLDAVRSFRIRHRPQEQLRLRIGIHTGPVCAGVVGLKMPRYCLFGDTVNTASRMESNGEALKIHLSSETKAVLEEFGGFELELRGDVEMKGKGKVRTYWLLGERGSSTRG
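HEK293 cells stably expressing human Npr1 and cGMP GloSensor pGS-40F, loaded 2 h with 2% GloSensor reagent, given compound 30 min at room temperature. Luminescence read before and 20 min after 0.1 nM hNppA.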
GPT2 inhibitor: blocks human glutamate pyruvate transaminase 2 | Recombinant GPT2, coupled pyruvate oxidase/HRP Amplex Red fluorescence | Potency, µM (titrated, usually from 57.7 µM), for the others: top-dose activity change, negative = inhibition, usual class: inhibitors | 100,000 compounds, 0.25% hits | AID 1671188; also: nearly all actives have a fitted effect of over 60% in size
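GPT2 10ng/uL, a-KG 250uM, L-Ala 2mM, HEPES pH7.5 + 0.0001% Tween; 30 min RT. Then Amplex mix (PO/HRP/ThPP), 30 min RT dark, fluorescence. AOA 50uM used as positive control.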
3T3 cytotox: cytotoxic compounds in NIH 3T3 cells; NIH 3T3 viability, CellTiter-Glo ATP luminescence, 48-72 h; Potency, µM (highest dose often 96.7 µM), without a hit: at the top dose activity change, negative = cytotoxicity, usual class: inhibitors; 94,000 compounds, 4.3% hits; also: nearly all actives have a fitted effect of over 55% in size
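Mouse fibroblast NIH 3T3 cells, 400 per well, received compound via pintool and were incubated for 48 or 72 hr prior to CellTiter-Glo ATP luminescence measurement.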
HEK cytotox: kills HEK 293 cells; HEK 293 viability, ATP luminescence (CellTiter-Glo), 48-72 h; Potency, µM (doses to about 115 µM), for inactives: at the top dose activity change, negative = cytotoxicity, most hits filed as inhibitors; 94,000 compounds, 6.6% hits; also: nearly all actives have a fitted effect of over 60% in size
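Cells seeded first (HEK 293, 250 cells/well), then compound added by pintool. Incubation ran 48 or 72 hr at 37 degree Celsius. CellTiter-Glo was added and luminescence imaged after 10 min at room temperature.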
FLuc inh: inhibitors of firefly (Photinus pyralis) luciferase; P08659; purified P. pyralis luciferase, luminescence, biochemical; Potency, µM (doses to about 115 µM), actives largely listed as inhibitors; 76,000 compounds, 2.5% hits; also: nearly all actives have a fitted effect of over 65% in size
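Biochemical qHTS: compound (6-point titration) added to 10uM D-luciferin plus 10uM ATP in Tris acetate pH 7.5 buffer with Mg, Tween-20 and BSA, then purified enzyme at 10nM; light output imaged.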
An asterisk follows results filed as active; i = inactive; ? = inconclusive; · = no result given; [ ] = another dose, or the depositor's remark. Unless noted, calls follow the shape of the dose curve; as a rule, active = well fitted curve in the direction sought with a large enough effect; inconclusive = small, poorly fitted or top-dose-only effect, or another doubt; inactive = no such curve, though single readings can be large; an effect the other way counts as inactive or inconclusive. % is scaled to controls: 0 for no effect and ±100 for the full control effect; potency is read from the fitted curve at half-maximal effect.

SMILES	NPR1 antag	GPT2 inhibitor	3T3 cytotox	HEK cytotox	FLuc inh
COc1cccc(C(=O)Nc2cccc(-c3nnc4n3CCCC4)c2)c1OC	-15%	i	?	-12%	i
CC(C)Cc1cc(C[C@@H]2C[C@H](NC(=O)NC(C)C)C2(C)C)no1	-4%[70.6 µM]	2%[88.5 µM]	?	?	i
CC(C)c1nc2c(c(-c3ccc(O)cc3)n1)CN([S+](=O)([O-])c1cccc(C(F)(F)F)c1)CC2	14%	i	18µM*	?	i
COc1ccc(-c2ccc3c(n2)CN(Cc2ccccc2F)C(=O)CO3)cc1OC	-16%[70.6 µM]	2%[88.5 µM]	25µM*	50µM*	i
Cn1ccc2c(C(=O)NCc3cccnc3)nc(-c3cnn(Cc4ccccc4)c3)cc21	-13%[70.6 µM]	0%[88.5 µM]	?	63µM*	i
CCN(CC)C(=O)CCC1CCN(C(=O)c2ccccc2F)CC1	-4%	i	i	-10%	35µM*
Cc1noc(-c2cn(C3CCN(C(=O)C4(c5ccccc5)CC4)CC3)nn2)n1	0%	i	-37%	-10%	i
CS(=O)(=O)N[C@@H]1[C@@H](NC(=O)c2scc3c2CCCC3)[C@H]2CCO[C@H]21	3%	-4%	-25%	-13%	i
CSc1ccc(-c2cccc(CN3CCC(N[S+](=O)([O-])CCC(F)(F)F)CC3)c2)cc1	·	·	?	-22%	·
COCCn1ccc2c(C3=CCOCC3)nc(-c3ccc4c(c3)CNC4=O)cc21	-1%[70.6 µM]	-21%[88.5 µM]	?	?	?
COc1ccccc1N1CCN(C(=O)C[C@@H]2CCNC[C@@H]2Cc2cc(-c3ccc(C(C)(C)C)cc3)on2)CC1	-1%	-18%	?	?	i
O=C(c1ccccc1F)N1CCC2(CC1)C(=NC1CCCC1)NC(=O)N2c1cccnc1	·	i	35µM*	i	·
O=c1c2nc(-c3cccnc3)ccc2ncn1-c1ccc(F)cc1F	0%[70.6 µM]	i	?	71µM*	i
O=C(Nc1cc(-c2ccncc2)nn1-c1ccccc1)c1ccc(Cl)cc1	·	5%	?	79µM*	·
COc1ccc(-c2ccccc2NC(=O)C2CCCN(Cc3c(O)cccc3OC)C2)cc1 (centres undefined)	?	-2%	?	20µM*	i
Cc1ccc(NC(=O)CN2C(=O)NC(c3ccc(Cl)cc3)C3=C2COC3=O)cc1Cl (centres undefined)	?	i	28µM*	32µM*	?
COc1ccccc1-c1ccc(CN2CCC(N[S+](=O)([O-])c3ccccc3)C2)cc1 (centres undefined)	·	·	32µM*	35µM*	·
CNC(=O)c1cccc(-c2cnc(Nc3cccc(F)c3)c3c2CCO3)c1	-5%[70.6 µM]	i	?	?	22µM*
COc1ccccc1-c1ccc(CN2CCC(N[S+](=O)([O-])c3cccc(C(F)(F)F)c3)C2)cc1 (centres undefined)	·	·	13µM*	20µM*	·
O=C(c1cc2n(n1)CC(c1ccc(Cl)cc1)OC2)N1CCCCC1 (centres undefined)	-25%	1%	40µM*	?	i
Cc1cc2cc(-c3c(C)noc3C)nc(-c3ccc(CO)cc3)c2o1	-2%[70.6 µM]	?	28µM*	?	i
O=C(NCCn1ccn2nc(-c3ccc(F)cc3)cc2c1=O)c1cccc2[nH]ccc12	-13%	4%	i	i	i
CCCCCNC(=O)C1CCCN1Cc1ccc(-c2cccc(OC)c2)cc1 (centres undefined)	·	-22%	40µM*	22µM*	·
COc1cccc(-c2ccc(CN3CCCC(NC(=O)c4ccc(Cl)nc4)C3)cc2)c1 (centres undefined)	·	?	32µM*	14µM*	·
CO[C@H]1C=CO[C@@]2(C)Oc3c(C)c(O)c4c(O)c(c5c(c4c3C2=O)NC2(CCN(CC(C)C)CC2)N=5)=NC(=O)C(C)=CC=C[C@H](C)[C@H](O)[C@@H](C)[C@@H](O)[C@@H](C)[C@H](OC(C)=O)[C@H]1C	·	i	·	·	·
SMILES	NPR1 antag	GPT2 inhibitor	3T3 cytotox	HEK cytotox	FLuc inh
CN1c2cc(C(=O)Nc3ccc(Cl)c(F)c3)ccc2C(=O)N2CCCCC21 (centres undefined)	-2%	1%	?	?	?
COc1cccc(-c2cccc(CN3CCCC3C(=O)NC(C)C)c2)c1 (centres undefined)	·	i	?	?	·
O=C(CNC(=O)c1ccc(-c2cccc(C(F)(F)F)c2)cc1)NCCc1ccc(Cl)cc1	·	-7%	-2%	-17%	·
COc1ccccc1OCc1nnc(C(=O)N2CCC[C@@H]2C(c2ccccc2)c2ccccc2)n1-c1ccccc1	-8%	-2%	-28%	?	i
O=C(c1ccccc1Cl)N1CCN(c2nccc(Nc3ccccc3F)n2)CC1	·	3%	?	?	·
CCN(CCO)CCCC(C)Nc1ccnc2cc(Cl)ccc12 (centres undefined)	·	-12%	·	·	·
CN(C)C(=O)N1CCC2(CC1)CN(Cc1ccncc1)Cc1ccccc1O2	·	0%	i	0%	·
O=C(CNC(=O)c1cccc(-c2ccc(C(F)(F)F)cc2)c1)NCCc1ccc(Cl)cc1	·	i	-23%	16µM*	·
Fc1ccc2c(c1)nc1n2[C@@H](CNC2CCC2)COC1	2%[70.6 µM]	i	71µM*	?	i
COc1ccccc1NC(=O)Cn1c(=O)n(-c2ccccc2)c(=O)c2c1cc(C)n2C	0%	i	i	-9%	i
Cc1cc2c(-c3cccc(O)c3)nc(-c3c(C)noc3C)cc2[nH]1	-22%[70.6 µM]	2%[88.5 µM]	35µM*	45µM*	i
OC(c1nc(Nc2ccc(Cl)c(C(F)(F)F)c2)n[nH]1)C1CC1 (centres undefined)	?	-3%[88.5 µM]	50µM*	56µM*	?
C/C=C/C=C/C(=O)O[C@@H]1C=C2COC(=O)[C@]2(O)[C@@]2(C)CCCC(C)(C)[C@H]12	·	i	·	·	·
O=C1Nc2ccccc2CC12CCN2Cc1ccccc1C(F)(F)F (centres undefined)	-8%[70.6 µM]	-3%[88.5 µM]	?	79µM*	i
CCOc1ccccc1C(=O)NC1CCN(c2cc(-c3ccc(OC)cc3)[nH]n2)CC1	-19%	i	35µM*	?	i
COc1cccc(Nc2csc(CN3CCCC(C)(NC(C)=O)C3)c2)c1 (centres undefined)	-5%[70.6 µM]	i	?	?	?
O=C(c1ccco1)N1CCC2(CC1)CC(N(Cc1ccc(F)cc1)C1CC1)CCO2 (centres undefined)	-3%	0%	?	?	i
CCc1cccc2c(C(CC(=O)NCCc3ccc(OC)c(OC)c3)c3cccc(OC)c3)c[nH]c12 (centres undefined)	-15%	i	?	25µM*	i
O=C(NCc1ccccc1Cl)C1CCN(C(=O)c2ccc(-c3cccs3)cc2)CC1	·	·	40µM*	?	·
Cc1ccc(NC(=O)c2ccc(CN3C(=O)NC4(CCOCC4)C3=O)cc2)cc1	-24%	i	3%	?	16µM*
COc1cccc(CNC(=O)C2CCCN2Cc2ccc(-c3cccc(OC)c3)cc2)c1 (centres undefined)	·	-4%	35µM*	?	·
